# Most compounds without a hit are left out; they make up all but 7.5% or so of the library.
# KinaseGlo FLuc: Kinase-Glo luciferase inhibition (counter-screen); Q27757; Kinase-Glo luciferase, ATP luminescence, 8 min; Potency, µM (highest dose often 38.3 µM), for the others: at the top dose activity change, negative = inhibition, most hits filed as inhibitors; 200,000 compounds, 0.28% hits; AID 1379; further: on the % scale 0 is the no-effect control and ±100 the full control effect; nearly all actives have a fitted effect of over 60% in size
#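 Kinase-Glo luciferase light output from ATP and luciferin was measured with 10 uM ATP, within the enzyme's linear range. Buffer: 50 mM imidazole pH 7.2, 50 mM KCl, 7 mM MgCl2, 0.01% Tween 20, 0.05% BSA; luminescence read after 8 min at ambient temperature.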
# NPC1 promoter act: NPC1 promoter activation; Huh7 NPC1 promoter luciferase reporter, 24 h; Potency, µM (doses to about 9.22 µM), without a hit: at the top dose activation, actives largely listed as activators; 320,000 compounds, 2.4% hits; further: % of control where 0% means no effect; nearly all actives have a fitted effect of over 60% in size
#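 Luciferase expression driven by the NPC1 promoter was measured in stably transfected Huh7 cells after a 24 h compound incubation, using a luciferase reagent and a luminescence read.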
# FLuc modulator: counter-screen for miR-21 project: firefly luciferase inhibitors or activators; P08659; purified FLuc, Km substrates, luminescence inhibition; Potency, µM (highest dose often 57.5 µM), for the others: at the top dose activity change, negative = inhibition, most hits filed as inhibitors; 360,000 compounds, 6.9% hits;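 further: plate controls were vehicle for no effect and reference inhibitor for full effect; nearly all actives have a fitted effect of over 55% in size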
# Target sequence (P08659 whole entry, looked up): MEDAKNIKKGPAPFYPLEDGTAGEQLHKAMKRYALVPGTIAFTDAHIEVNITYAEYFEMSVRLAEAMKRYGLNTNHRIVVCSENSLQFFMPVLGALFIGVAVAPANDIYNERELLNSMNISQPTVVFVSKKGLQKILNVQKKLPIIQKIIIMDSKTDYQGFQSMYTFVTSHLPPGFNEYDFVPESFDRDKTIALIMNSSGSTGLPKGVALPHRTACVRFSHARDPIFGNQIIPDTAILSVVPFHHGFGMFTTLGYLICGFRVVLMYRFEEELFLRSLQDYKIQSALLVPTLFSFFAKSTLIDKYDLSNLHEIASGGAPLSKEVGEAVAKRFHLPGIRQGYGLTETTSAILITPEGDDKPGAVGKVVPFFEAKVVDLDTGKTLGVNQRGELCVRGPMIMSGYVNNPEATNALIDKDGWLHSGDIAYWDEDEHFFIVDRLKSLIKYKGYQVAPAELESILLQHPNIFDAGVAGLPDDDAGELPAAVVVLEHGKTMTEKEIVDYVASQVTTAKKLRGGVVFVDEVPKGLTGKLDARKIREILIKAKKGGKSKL
#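 Purified P. pyralis luciferase, 10 nM final, with Km-level 10 uM D-luciferin and 10 uM ATP in 50 mM Tris acetate pH 7.5, 10 mM Mg acetate, 0.01% Tween-20, 0.05% BSA; 6-point qHTS titration about 60 µM downward; luminescence read.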
# ELG1 genotoxic: genotoxicity induction in ELG1-luciferase HEK293T cells. 330,000 compounds, 1.3% hits. HEK293T ELG1-luciferase reporter, luminescence, 16 h. Potency, µM (doses to about 46 µM), without a hit: at the highest dose activity change, positive = activation, usual class: activators; further: % of control where 0% means no effect; nearly all actives have a fitted effect of over 60% in size
#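 Quantitative HTS format in 1536-well plates. HEK293T ELG1-luciferase reporter cells receive test compound and are incubated 16 hr at 37 °C, 5% CO2; ONE-Glo added, 30 min room temperature, then luminescence read.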
# Rab9 prom act: activators of Rab9 promoter. Huh7 Rab9 promoter-luciferase reporter, luminescence, 24 h. 320,000 compounds, 2.8% hits. Potency, µM (titrated, usually from 9.22 µM), for the others: at the highest dose activation, negative = inhibition, hits mostly activators; further: % of control where 0% means no effect; nearly all actives have a fitted effect of over 60% in size
#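 Luciferase signal after 10 min detection reagent at ambient indicates Rab9 promoter upregulation; stably transfected Huh7 cells were treated 24 h with compound in DMSO at 37 °C, 5% CO2.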
# SMN2 splice enh: enhancers of SMN2 splice variant expression; HEK293 SMN2-luciferase splicing reporter, luminescence, 30-36 h; Potency, µM (titrated, usually from 46.1 µM), without a hit: at the top dose activity change, positive = activation, actives largely listed as activators; 210,000 compounds, 2.8% hits; further: % of control where 0% means no effect; nearly all actives have a fitted effect of over 55% in size
#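 HEK293 cells carry an SMN2 minigene-luciferase reporter in which exon 7 inclusion puts luciferase in frame. Cells were seeded at 2000 cells/well, attached for 10-12 hours, then exposed to compounds for 30-36 hours at 37C before ONE-Glo luminescence.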
# Numbers without * were called inactive; ? = inconclusive; / = no result given; [ ] = remark or other dose. The call rests on the fitted dose curve; in most records, active means well fitted curve in the direction sought with a large enough effect; inconclusive means small, poorly fitted or top-dose-only effect, or another doubt; inactive means no such curve, though single readings can be large; an effect the other way counts as inactive or inconclusive. Potency means the concentration at half of the fitted maximal effect.
SMILES,KinaseGlo FLuc,NPC1 promoter act,FLuc modulator,ELG1 genotoxic,Rab9 prom act,SMN2 splice enh
CC(C)(C)c1nnc(NC(=O)c2ccc(Cl)nc2)s1,9%,23%,?,16%,4.5µM*,/
CCC(=O)N1c2ccccc2CC1C(=O)NCCN1CCN(c2cc(Cl)ccc2C)CC1 (stereo unspecified),/,/,-8%,/,/,/
COc1cccc(NC(=O)c2cc(-c3ccc(C)o3)nc3ccccc23)c1,/,18%,?,2%,22%,/
CC(C)CC(=O)n1sc(NC(=O)c2ccccc2)nc1=O,-9%,-4%,21µM*,-1%,-6%,-6%
CCOc1ccc(OCc2ccc(C(=O)N3CCOCC3)cc2)cc1,-2%,29%,?,5%,30%,-10%
CC(=O)Nc1c(C(=O)Nc2ccc3c(c2)OCO3)oc2ccccc12,/,2.8µM*,11µM*,?,2.5µM*,/
COC(=O)c1ccccc1NC(=O)c1cc2sccc2n1C,20%,-4%,?,-1%,11%,-2%
COCC(=O)Nc1c(C(=O)Nc2ccc3c(c2)OCO3)oc2ccccc12,/,3.5µM*,-6%,?,3.2µM*,/
CC1(C)CC(=O)C(C(C2=C(O)CC(C)(C)CC2=O)c2ccc(O)c([N+](=O)[O-])c2)=C(O)C1,-5%,-5%,24µM*,4%,0%,4%
COc1ccc(NC(=O)CCOc2ccccc2)cc1,-1%,3.2µM*,17µM*,?,4.5µM*,?
O=C(O)CSc1ncnc2c1sc1nc(-c3ccccc3)c3c(c12)CCC3,/,1%,11µM*,4%,-1%,/
O=C(NCc1ccco1)/C(=C/c1cccc(C(F)(F)F)c1)c1nc2ccccc2[nH]1,2%,-3%,4%,-3%,-7%,-81%
COc1cc(NC(=O)c2cccs2)c(C(=O)OCC(=O)c2cc(C)n(-c3ccccc3)c2C)cc1OC,-4%,-17%,5.4µM*,-7%,-20%,13%
Cc1ccc(/C=C/c2nnc(-c3ccccc3)o2)cc1,-14%,0.89µM*,5.4µM*,?,1.1µM*,?
O=C(CSc1nc2ccccc2s1)Nc1ccc2c(c1)oc1ccccc12,-3%,17%,-2%,8%,24%,11µM*
CC(C)c1ccc(NC(=O)CSC2=Nc3ccccc3C3=NC(CC(=O)NC4CCCCC4)C(=O)N23)cc1 (stereo unspecified),/,/,-15%,/,/,/
Cn1ccnc1SCC(=O)c1ccc(O)cc1,/,24%,-18%,12%,?,/
COc1ccccc1C(=O)Nc1cccc(C(=O)OCc2cc(=O)n3ccsc3n2)c1,/,/,-2%,/,/,/
CCOc1ccccc1Nc1nnc(-c2cc3cc(Cl)ccc3oc2=O)s1,/,/,-1%,/,/,/
O=C(NCc1ccco1)c1ccc(Cn2c(SCc3ccc(F)cc3)nc3cccnc32)cc1,/,/,6µM*,/,/,/
COc1cc(/C=C2\SC(=S)N(NC(=O)c3ccc(O)c(OC)c3)C2=O)ccc1O,/,0%,1.3µM*,22%,-2%,/
COc1ccc(C(=O)CCNc2cccc(Cl)c2)cc1,0%,?,?,?,3.5µM*,?
COc1ccc(NC(=O)CSc2nnc(NC(=O)c3ccc(S(=O)(=O)N4CCOCC4)cc3)s2)cc1,0%,13%,2.7µM*,?,8%,?
CC1=Nc2cc(C(=O)NC3CCCCC3)ccc2Sc2ccc(Cl)cc21,/,/,-9%,/,/,/
Cc1ccc(NC(=O)COC(=O)/C(=C/c2cccs2)c2cccs2)cc1S(=O)(=O)N(C)C,-4%,3%,?,-1%,-1%,-23%
SMILES,KinaseGlo FLuc,NPC1 promoter act,FLuc modulator,ELG1 genotoxic,Rab9 prom act,SMN2 splice enh
COc1cccc2oc3ccc(C#Cc4ccccn4)cc3c(=O)c12,/,0.79µM*,1.1µM*,?,1.8µM*,/
O=C(/C=C/c1ccccc1F)c1cccc([N+](=O)[O-])c1,-5%,-2%,12µM*,?,-4%,-3%
Cc1ccc2nc3sc(C(=O)NCc4ccco4)c(N)c3cc2c1,-3%,?,0.85µM*,9.2µM*,2µM*,4.5µM*
O=C(NNC(=O)c1ccco1)c1cccc(Br)c1,/,-4%,-2%,-15%,-18%,/
COc1cccc2sc(Nc3nc(-c4ccncc4)cs3)nc12,0%,-30%,-15%,6%,-7%,-5%
Cc1ccc(C(=O)Nc2nc(=O)[nH]s2)cc1,5%,-1%,24µM*,6%,3%,38%
COc1ccc(-c2nc(CSCC(=O)NCCC(C)C)c(C)o2)cc1OC,/,/,-6%,/,/,3%
Cc1cccc(-c2noc(C3CCCCC3)n2)c1,-8%,/,3µM*,/,/,24%
Cc1ccccc1NC(=S)NNC(=O)c1csc2c1CCC(C)C2 (stereo unspecified),-8%,3.2µM*,2.4µM*,?,2.2µM*,18%
CSC1=NCCN1CCOc1ccccc1,-2%,2%,4%,8%,-1%,-19%
COc1ccc(C(=O)COC(=O)c2cc(=O)c3ccccc3o2)cc1,/,/,/,0%,/,/
O=C(O)c1ccccc1-c1ccccc1C(=O)Nc1ccc2c(c1)CCC2,/,2%,-12%,-1%,0%,/
O=C(O)c1cc(NC(=O)c2ccc3c(c2)C(=O)N(Cc2cccnc2)C3=O)cc(C(=O)O)c1,/,3%,1%,2%,2%,/
CCCCNC(=O)C1CC(c2cccc(F)c2)=NO1 (stereo unspecified),/,?,15µM*,?,?,/
COc1ccc(C2CC(C)=C(C#N)S(=O)(=O)C2C#N)cc1 (stereo unspecified),/,0%,-2%,0%,1%,/
CC(=O)c1cnc2cc(-c3ccc(Cl)cc3)nn2c1C,-2%,4.5µM*,2.7µM*,?,3.5µM*,/
COc1ccc(OC)c(NC(=O)CN2CCCN(Cc3ccccc3Cl)S2(=O)=O)c1,/,/,3%,/,/,/
CN1CCN(C(=O)/C=C\c2ccc(Cl)cc2)CC1,-1%,1%,-12%,5%,-2%,9%
CCOC(=O)/C=C/c1cnn(-c2ccccc2)c1,-4%,?,15µM*,?,?,/
O=C(Nc1ccc(Cl)cc1)N1CC=CCC1,1%,?,17µM*,22%,?,-10%
CC(C)OC(=O)c1ccc(NC(=S)NC(=O)c2cncc(Br)c2)cc1,/,-1%,-11%,0%,-5%,/
O=C(Nc1ccc2c(c1)OCO2)c1cc(Cl)ccn1,/,1.8µM*,4.8µM*,?,1.3µM*,/
CCOC(=O)C1=C(CSc2nc(-c3ccccc3)ccc2C#N)OC(N)=C(C#N)C1c1ccc(OC)cc1 (stereo unspecified),2%,-1%,15µM*,?,-3%,-4%

# High-throughput results: PubChem, National Center for Advancing Translational Sciences (NCATS)
